Reference: PubChem BioAssay (NCI)
Several values for one entry are separate records, joined by “and”; a condition that tells them apart may be missing. Equal entries are not always repeated. About 83,000 compounds went through this panel and 20% of them were active in at least one assay; those are over-represented in the sample as a whole.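 Treatment: one concentration, 48 hours, 96-well format. Scoring: percent growth, with anything below 10 considered active.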 Values without a mark were called inactive. Activity calls are given as the source filed them.

These compounds were tested on MDA-MB-468 breast (assay: NCI-60 one-dose screen, 48 h (100 = growth as untreated, 0 = no growth, -100 = all killed)). Conditions: 10 µM unless noted.
For `NNCCc1ccc(NC(=O)CCCc2ccc(/C=C/C(=O)NO)cc2)cc1`, the growth was 18%. For `FC(F)(F)c1cccc([Si](F)(c2cccc(C(F)(F)F)c2)c2cccc(C(F)(F)F)c2)c1`, the growth was 54.4%. `COc1cc(Cl)cc(-c2nn(-c3cccc(NC(=O)c4ccc(N5CCOCC5)c(C(F)(F)F)c4)c3)cc2-c2ccncc2)c1` showed a growth of 50.2%. For `C[C@@H](Oc1cc(-n2cnc3ccc(CN4CCN(C)CC4)cc32)sc1C(N)=O)c1ccccc1C(F)(F)F`, the growth was 6.59% (active). `CCC(C)Nc1ccc(N)cc1` (stereo not given) was tested, and the growth was -30.9% (active). Compound `COc1cccc(-c2nc3sccn3c2-c2ccnc(NCCNS(=O)(=O)c3ccccc3)n2)c1` has a growth of 67.4%. With `O=C(CCCSc1nc(-c2ccccc2)cc(-c2ccc(Cl)cc2)n1)NO` the growth was -43.9% (active). In the case of `C1Cc2onc(-c3noc4c3CCC4)c2C1`, the growth is reported as 110%. For `Cc1ccc(-c2cc(O)c(-c3ccc(C)cc3C)cc2O)c(C)c1`, the growth was 46.5%. With `Cn1c([N+](=O)[O-])cnc1C=C1C(=O)c2ccccc2C1=O` the growth was 51.3%. For `COC(=O)[C@H](Cc1cn(C)cn1)NC(=O)[C@H](Cc1ccccc1)NC(=O)Nc1cc(C(F)(F)F)cc(C(F)(F)F)c1`, the growth was -69.6% [100 µM] (active). With `COc1cc(/C=C/C(=O)c2ccc(Nc3ncnc4ccccc34)cc2)cc(OC)c1` the growth was 28.8%. `O=C(Cn1nnc([N+](=O)[O-])n1)c1ccccc1` was tested, and the growth was 99.2%. With `COc1ccc(C(=O)/C=C/c2ccc(Oc3nc(NCCO)nc(N4CCOCC4)n3)c(OC)c2)cc1` the growth was 63.4%. With `O=C(Nc1ncc(Cc2cccc(C(F)(F)F)c2)s1)c1ccc2c(c1)OCCO2` the growth was 15.6%. Work on `Cc1ccc(C2CCCCC2)cc1Br` yielded a growth of 97%. With `CCO/C=N/C1=C(C#N)C(c2ccc(F)cc2)c2sc3c(F)cccc3c2O1` (stereo not given) the growth was 27.2%. With `CCC1=C[C@@H]2CN(C1)Cc1c([nH]c3ccccc13)[C@@](C(=O)OC)(c1cc3c(cc1OC)N(C=O)[C@H]1[C@@](O)(C(=O)OC)[C@H](OC(C)=O)[C@]4(CC)[C@@H]5C[C@@H]5CN5CC[C@]31[C@@H]54)C2` the growth was 25.2%. `COc1ccccc1CNCCCN1C(=O)c2ccc3c4c(ccc(c24)C1=O)C(=O)N(CCCNCc1ccccc1OC)C3=O` was tested, and the growth was -96.6% (active). Work on `O=C(Nc1nc(-c2ccccc2)cc(-c2ccc(Cl)cc2)n1)c1ccncc1` yielded a growth of 106%. With `O=C(CCCCCCNC(=O)C(O)(O)C(F)(F)F)Nc1nc2ccccc2s1` the growth was -12.8% (active). With `CC(=O)c1ccc(NC(=O)CSc2nnc(-c3cc(-c4ccc(C)cc4)nc4ccccc34)o2)cc1` the growth was 95.4%. `COc1ccc(-c2nnc(SCC(=O)Nc3ccc(C(=O)/C=C/c4cc(OC)c(OC)c(OC)c4)cc3)n2-c2ccccc2)cc1OC` was tested, and the growth was -14.2% [100 µM] (active). Compound `O=C(NC(=S)NNC(=S)NNc1ccccc1)c1ccccc1` has a growth of 83.7%. In the case of `O=C(Oc1cccc(OC(=O)c2ccccc2)c1)c1ccccc1`, the growth is reported as 110% and 101%. With `COc1ccc(/C=N/Nc2c3ccccc3nc3ccccc23)cc1` the growth was 73.7%. `CCCCNC(=O)Oc1ccc(/C(=C(\C)c2ccccc2)c2ccc(OCCN3CCCCC3)cc2)cc1` gave a growth of 66.8%. `CCCCCN1CCN(C(CC(=O)c2ccccc2)C(=O)c2ccccc2)CC1` (stereo not given) was tested, and the growth was 103%. `COC(=O)[C@@]12CC=C(C)[C@]3(C[C@H](c4ccoc4)OC3=O)[C@H]1C=C[C@@H](O)[C@@]2(O)C(=O)OC` was tested, and the growth was 121%. `CN(C)C1CCN(Cc2ccc(NC(=O)c3cncc(C#Cc4cnc(N)c5ncccc45)c3)cc2C(F)(F)F)CC1` gave a growth of 67%. With `Nc1cc(-c2ccccc2)ccc1O` the growth was 93.5%. Work on `CN1C(=O)/C(=C\c2nc([P+](c3ccccc3)(c3ccccc3)c3ccccc3)c(N3CCOCC3)o2)SC1=S` yielded a growth of 10.1%. For `O=C(Nc1cccc(Cl)c1)Nc1cc2ncncc2cc1OCc1cccc(F)c1`, the growth was -2.43% (active). For `CCOC(=O)C1=C(c2ccccc2)N=C2N(c3ccccc3)N=C(C(C)=O)N2C1c1ccc(F)cc1` (stereo not given), the growth was 93.2%. `CCCCN1CCCCn2c1nc1c2c(=O)n(C)c(=O)n1C` showed a growth of 102%. For `O=C1C=C[C@]2(C[C@@H](c3cccc(C(F)(F)F)c3)O[C@@H](c3cccc(C(F)(F)F)c3)O2)O1`, the growth was -48.8% (active). `Cc1nc(N2CCOCC2)sc1S(N)(=O)=O` showed a growth of 97%. Compound `CCc1ccc(NC(=O)N[C@@H](Cc2cc(F)cc(F)c2)C(=O)N[C@@H]2C(=O)N3C[C@H](O)C[C@H]3C(=O)N3CCOC[C@H]3C(=O)N[C@@H](C)C(=O)N3C[C@H](C)C[C@H]3C(=O)O[C@H]2C)cc1` has a growth of 14.8%. `COc1cc(-c2nn(-c3ccc(NC(=O)c4ccc(Cl)c(Cl)c4)cc3)cc2-c2ccncc2)ccc1Cl` was tested, and the growth was 78.3%. `CCNCCNc1c(C)c(-c2ccc(C(F)(F)F)cc2)c(C#N)c2nc3ccccc3n12` gave a growth of 56.1%.
